# Counter-ions that a name gives are not always drawn.
# Key:
# Details in all cases: compound concentration in added solution (µM; 5 µl added to 20 µl cells): 10; 18 h
# A431 [1] = test: LBPA endosome anti-LBPA integrated intensity (sum per cell), Z-score; higher = more LBPA staining
# Summary of the method: (§1)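 HeLa MZ or A431 cells (3,500/well in 20 µl) were seeded onto 5 µl of 10 µM compound solution in duplicate 384-well imaging plates, incubated 18 h, then fixed in 4% PFA. Cells were stained with 6C4 anti-LBPA antibody, filipin, propidium iodide and CellTracker green, and four 20× images were taken per well. MetaXpress segmentation gave per-cell integrated LBPA or filipin intensity, either whole-cell or within LBPA endosomes. Values are Z-scores normalised in AcuityXpress.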
# HeLa MZ [2] = test: as above
# Summary of the method: as §1
# A431 [3] = test: whole-cell filipin (free cholesterol) integrated intensity, Z-score; higher = more cholesterol staining
# Summary of the method: as §1
# HeLa MZ [4] = test: as above
# Summary of the method: as §1
# A431 [5] = test: filipin (cholesterol) integrated intensity within LBPA endosomes, Z-score; higher = more cholesterol in LBPA endosomes
# Summary of the method: as §1
# HeLa MZ [6] = test: as above
# Summary of the method: as §1
SMILES,LBPA endosome anti-LBPA integrated intensity (z-score) (A431 [1]),LBPA endosome anti-LBPA integrated intensity (z-score) (HeLa MZ [2]),whole-cell filipin (z-score) (A431 [3]),whole-cell filipin (z-score) (HeLa MZ [4]),filipin (z-score) (A431 [5]),filipin (z-score) (HeLa MZ [6])
N=C(N)NCC1COC2(CCCCC2)O1 (stereo not given) [Guanadrel sulfate],-0.435,-0.453,-0.472,-0.401,-0.413,-0.438
"OC(CCN1CCCCC1)(c1ccccc1)C1CCCCC1 (stereo not given) [Trihexyphenidyl-D,L Hydrochloride]",1.27,1.51,0.138,-0.301,0.357,0.149
CC(=O)N(CC(O)CO)c1c(I)c(C(=O)NCC(O)CO)c(I)c(C(=O)NCC(O)CO)c1I (stereo not given) [Iohexol],-0.463,0.247,-0.643,-0.949,-0.508,-0.655
c1ccc(CN(CC2=NCCN2)c2ccccc2)cc1 [Antazoline hydrochloride],-0.107,0.686,-0.0849,0.249,-0.0343,0.301
CN(C)C/C=C(/c1ccc(Br)cc1)c1cccnc1 [Zimelidine dihydrochloride monohydrate],-0.281,0.0916,-0.265,-0.387,0.179,0.387
CN1[C@@H]2CC[C@H]1C[C@@H](OC(c1ccccc1)c1ccccc1)C2 [Benztropine mesylate],2.51,2.77,3.07,3.74,2.51,2.8
Cc1ccccc1OCC(O)CO (stereo not given) [Mephenesin],-0.324,0.139,-0.27,0.183,-0.409,-0.223
NC1CCN(c2nc3c(cc2F)c(=O)c(C(=O)O)cn3-c2ccc(F)cc2F)C1 (stereo not given) [Tosufloxacin hydrochloride],-0.551,-1.59,-0.466,-1.51,-0.679,-0.966
CN1CCC(OC(c2ccccc2)c2ccccc2)CC1 [Diphenylpyraline hydrochloride],0.268,1.06,0.89,0.448,0.505,0.456
CCc1nn(CCCN2CCN(c3cccc(Cl)c3)CC2)c(=O)n1CCOc1ccccc1 [Nefazodone HCl],0.334,2.39,0.625,0.969,0.483,1.14
CCCCOC(=O)c1ccc(O)cc1 [Butylparaben],-0.425,-0.532,-0.203,-0.161,-0.376,-0.449
Cc1cnc(C(=O)NCCc2ccc(S(=O)(=O)NC(=O)NC3CCCCC3)cc2)cn1 [Glipizide],-0.539,0.251,-1.07,-1.32,-0.587,-0.757
CNCCCC1c2ccccc2C=Cc2ccccc21 [Protriptyline hydrochloride],2.36,2.29,1.72,0.684,2.34,2.5
CCN(CC)CCNC(=O)c1cc(Cl)c(N)cc1OC [Metoclopramide monohydrochloride],-0.305,1.1,-0.595,-0.234,-0.404,0.279
Clc1ccccc1CN1CCc2sccc2C1 [Ticlopidine hydrochloride],-0.571,-1.16,-0.834,-0.662,-0.515,-0.675
COc1c2occc2c(OC)c2c(=O)cc(C)oc12 [Khellin],-0.364,-0.599,-0.787,-0.817,-0.439,-0.439
Cc1cc2c(s1)Nc1ccccc1N=C2N1CCN(C)CC1 [Olanzapine],0.0572,1.62,0.197,0.311,0.151,0.615
CN[C@@H]1[C@H](O)[C@H](NC)[C@H]2O[C@@]3(O)C(=O)C[C@@H](C)O[C@H]3O[C@@H]2[C@H]1O [Spectinomycin dihydrochloride],-0.507,-0.585,-0.388,-0.158,-0.451,-0.309
CCCCOc1ccc(OCCCN2CCOCC2)cc1 [Pramoxine hydrochloride],-0.284,1.34,0.443,2.25,-0.151,0.197
CN(CCCCCCCCCCN(C)C(=O)Oc1cccc([N+](C)(C)C)c1)C(=O)Oc1cccc([N+](C)(C)C)c1 [Demecarium bromide],-0.223,-0.152,-0.139,-0.617,-0.179,-0.595
C[C@@H]1C[C@H]2[C@@H]3CCC4=CC(=O)C=C[C@]4(C)[C@@]3(Cl)[C@@H](O)C[C@]2(C)[C@@]1(OC(=O)c1ccco1)C(=O)CCl [Mometasone furoate],-0.183,0.598,-0.317,1.11,-0.214,0.7
COC1=C(OC)C(=O)C(CCCCCCCCCCO)=C(C)C1=O [Idebenone],-0.691,-0.73,-0.893,-0.402,-0.585,-0.582
COc1ccc(Cl)cc1C(=O)NCCc1ccc(S(=O)(=O)NC(=O)NC2CCCCC2)cc1 [Glibenclamide],-0.686,-1.35,-0.573,0.104,-0.559,-0.567
Clc1ccc(C(Cn2ccnc2)OCc2ccsc2Cl)c(Cl)c1 (stereo not given) [Tioconazole],-0.225,0.542,-0.125,-0.75,-0.053,-0.127
COc1cnc(NS(=O)(=O)c2ccc(N)cc2)nc1 [Sulfameter],-0.428,-0.0725,-0.426,-0.359,-0.447,-0.542

SMILES,LBPA endosome anti-LBPA integrated intensity (z-score) (A431 [1]),LBPA endosome anti-LBPA integrated intensity (z-score) (HeLa MZ [2]),whole-cell filipin (z-score) (A431 [3]),whole-cell filipin (z-score) (HeLa MZ [4]),filipin (z-score) (A431 [5]),filipin (z-score) (HeLa MZ [6])
Nc1ncnc2c1ncn2[C@@H]1O[C@H](CO)[C@@H](O)[C@@H]1O [Vidarabine],-0.521,0.0226,-0.393,0.669,-0.496,-0.54
COc1cc(C)nc(-n2nc(C)cc2OC)n1 [Epirizole],-0.401,-0.156,-0.543,-1.08,-0.458,-0.525
Nc1ccc(C(=O)NCC(=O)O)cc1 [Aminohippuric acid],-0.53,-0.169,-0.32,-0.186,-0.48,-0.359
CCOC(=O)N1CCC(=C2c3ccc(Cl)cc3CCc3cccnc32)CC1 [Loratadine],0.316,0.865,0.633,0.548,0.439,0.942
CCCCOc1ccc(CC(=O)NO)cc1 [Bufexamac],-0.196,-0.501,-0.337,-0.569,-0.313,-0.483
CN(C)CC/C=C1/c2ccccc2Sc2ccc(Cl)cc21 [Chlorprothixene hydrochloride],4.13,2.63,1.46,0.54,2.61,2.32
CCOc1ccc(Cc2nccc3cc(OCC)c(OCC)cc23)cc1OCC [Ethaverine hydrochloride],0.203,2.53,0.476,0.57,-0.238,0.366
CC(C)(C)C(=O)OCOC(=O)[C@@H]1N2C(=O)[C@@H](/N=C/N3CCCCCC3)[C@H]2SC1(C)C [Pivmecillinam hydrochloride],-0.535,-0.482,-0.185,-0.0756,-0.424,-0.445
CC1(C)OC(=O)NC1=O [Dimethadione],-0.345,0.802,-0.303,-0.0416,-0.341,-0.341
O=C(O)CCCC[C@@H]1SC[C@@H]2NC(=O)N[C@@H]21 [Biotin],-0.478,-0.782,-0.69,-0.491,-0.471,-0.52
CN(C)CCCN1c2ccccc2CCc2ccccc21 [Imipramine hydrochloride],0.746,0.11,0.885,-0.699,1.08,0.828
Nc1nc(=S)c2ncn([C@@H]3O[C@H](CO)[C@@H](O)[C@H]3O)c2[nH]1 [Thioguanosine],-0.355,1.49,-1.06,-0.863,-0.656,-0.626
CC(C)OC(=O)C(C)(C)Oc1ccc(C(=O)c2ccc(Cl)cc2)cc1 [Fenofibrate],-0.471,-0.341,-0.324,-0.246,-0.435,-0.631
CC(=O)SCC(Cc1ccccc1)C(=O)NCC(=O)OCc1ccccc1 (stereo not given) [Racecadotril],-0.747,-1.18,-0.139,-0.415,-0.589,-0.468
CCC(NC(C)C)C(O)c1ccc(O)c(O)c1 (stereo not given) [Isoetharine mesylate salt],-0.174,0.0426,0.269,-0.32,-0.45,-0.32
O=C1CCc2ccc(OCCCCN3CCN(c4cccc(Cl)c4Cl)CC3)cc2N1 [Aripiprazole],3.32,2.8,2.88,2.45,3.23,4.07
C[C@@H]1CN(c2c(F)c(N)c3c(=O)c(C(=O)O)cn(C4CC4)c3c2F)C[C@H](C)N1 [Sparfloxacin],-0.202,0.876,0.309,0.295,-0.322,-0.143
CN1CCN(CCCN2c3ccccc3Sc3ccc(S(=O)(=O)N(C)C)cc32)CC1 [Thioproperazine dimesylate],2.72,1.97,0.546,-0.109,2.28,2.33
CC(=O)O[C@]1(C(C)=O)CC[C@H]2[C@@H]3C=C(C)C4=CC(=O)CC[C@]4(C)[C@H]3CC[C@@]21C [Megestrol acetate],-0.482,-1.05,-0.244,0.402,-0.317,-0.342
CCC(Cc1c(I)cc(I)c(N)c1I)C(=O)O (stereo not given) [Iopanoic acid],-0.521,-0.571,-0.348,-0.587,-0.484,-0.466
O=C(O)[C@H]1/C(=C/CO)O[C@@H]2CC(=O)N21 [Potassium clavulanate],-0.48,-0.536,0.227,-0.0014,-0.358,-0.433
NS(=O)(=O)c1cc(C(=O)O)cc(N2CCCC2)c1Oc1ccccc1 [Piretanide],-0.606,-1.16,-0.2,0.517,-0.411,-0.576
Nc1ccc(S(=O)(=O)Nc2nccs2)cc1 [Sulfathiazole],-0.403,-0.679,-0.453,0.103,-0.36,-0.308
Fc1ccc(C(c2ccc(F)cc2)N2CCN(C/C=C/c3ccccc3)CC2)cc1 [Flunarizine dihydrochloride],0.53,-0.311,0.301,-0.958,0.627,0.163
CC(C)NC[C@H](O)COc1cccc2ccccc12 [(S)-propranolol hydrochloride],-0.105,1.72,0.666,-0.426,-0.189,0.093
